Results from PubChem BioAssay (NCI).
Compounds without any hit were thinned out: in the full panel of roughly 83,000, 20% have a hit.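 Cell lines were cultured in 96-well plates, exposed to a single compound concentration, and assessed for percent growth 48 hours later.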 Active and inactive are the calls of the source. How the source made its calls: active means growth percent below 10; inactive means the rest.

How the values were obtained:
Assay in all cases: NCI-60 one-dose screen, 48 h (100 = growth as untreated, 0 = no growth, -100 = all killed)
Details in all cases: 10 µM unless noted
SR leukemia = test system: SR leukemia
RPMI-8226 leukemia = test system: RPMI-8226 leukemia
OVCAR-8 ovarian = test system: OVCAR-8 ovarian
OVCAR-5 ovarian = test system: OVCAR-5 ovarian
OVCAR-4 ovarian = test system: OVCAR-4 ovarian
SK-OV-3 ovarian = test system: SK-OV-3 ovarian
IGROV1 ovarian = test system: IGROV1 ovarian
OVCAR-3 ovarian = test system: OVCAR-3 ovarian
NCI/ADR-RES ovarian = test system: NCI/ADR-RES ovarian

Measured: growth

Cc1nc2ccc(-n3ncc(C(=O)c4cc5ccccc5[nH]4)c3N)cc2[nH]1
inactive: SR leukemia 14.6% | RPMI-8226 leukemia 45.2% | OVCAR-8 ovarian 41.9% | OVCAR-5 ovarian 65.9% | OVCAR-4 ovarian 71.1% | SK-OV-3 ovarian 49.6% | IGROV1 ovarian 37.2% | OVCAR-3 ovarian 63.2% | NCI/ADR-RES ovarian 66%

Cc1c(CN2CCN(C(=O)[C@H](C)O)CC2)sc2c(N3CCOCC3)nc(-c3cnc(N)nc3)nc12
active: SR leukemia -3.28% | RPMI-8226 leukemia 1.84% | OVCAR-8 ovarian -4.51% | OVCAR-5 ovarian -11.6% | OVCAR-4 ovarian -9.47% | SK-OV-3 ovarian -39.1% | IGROV1 ovarian -50.1% | OVCAR-3 ovarian 3.12% | NCI/ADR-RES ovarian 7%

C=CC(=O)Nc1cccc(Nc2nc(Nc3ccc(N4CCN(C(C)=O)CC4)cc3OC)ncc2C(F)(F)F)c1
inactive: RPMI-8226 leukemia 16.8% | OVCAR-8 ovarian 18.9% | OVCAR-5 ovarian 13.4% | OVCAR-4 ovarian 10.5% | OVCAR-3 ovarian 19.5% | NCI/ADR-RES ovarian 21.3%
active: SR leukemia 1.68% | SK-OV-3 ovarian -18% | IGROV1 ovarian -29.9%

C=CC(=O)N1CCC(Oc2cc3c(Nc4ccc(Cl)c(Cl)c4F)ncnc3cc2OC)CC1
active: SR leukemia -20.2% | SK-OV-3 ovarian -37.4% | IGROV1 ovarian -44.8% | NCI/ADR-RES ovarian -16.8%
inactive: RPMI-8226 leukemia 35% | OVCAR-8 ovarian 18.4% | OVCAR-5 ovarian 25.3% | OVCAR-4 ovarian 39% | OVCAR-3 ovarian 19.4%

Cc1cc(Nc2ncc(Cl)c(Nc3ccccc3S(=O)(=O)C(C)C)n2)c(OC(C)C)cc1C1CCNCC1
active: SR leukemia -44.7% | RPMI-8226 leukemia -56.7% | OVCAR-8 ovarian -67.2% | OVCAR-5 ovarian -96.6% | OVCAR-4 ovarian -89.2% | SK-OV-3 ovarian -32.2% | IGROV1 ovarian -72.2% | OVCAR-3 ovarian -96.4% | NCI/ADR-RES ovarian -60.6%

Cn1c(Nc2ccc(C(F)(F)F)cc2)nc2cc(Oc3ccnc(-c4ncc(C(F)(F)F)[nH]4)c3)ccc21
active: SK-OV-3 ovarian 6.69%
inactive: SR leukemia 32.1% | RPMI-8226 leukemia 86.7% | OVCAR-8 ovarian 58.1% | OVCAR-5 ovarian 63.2% | OVCAR-4 ovarian 64.7% | IGROV1 ovarian 33.1% | OVCAR-3 ovarian 58.8% | NCI/ADR-RES ovarian 66.3%

CN(C)C1CCN(C(=O)c2ccc(NC(=O)Nc3ccc(-c4nc(N5CCOCC5)nc(N5CCOCC5)n4)cc3)cc2)CC1
inactive: NCI/ADR-RES ovarian 95.6% [2.5 µM]
active: SR leukemia 3.59% [2.5 µM] | RPMI-8226 leukemia -2.37% [2.5 µM] | OVCAR-8 ovarian -20.9% [2.5 µM] | OVCAR-5 ovarian -2.63% [2.5 µM] | OVCAR-4 ovarian -29.9% [2.5 µM] | SK-OV-3 ovarian -51.9% [2.5 µM] | IGROV1 ovarian -54.8% [2.5 µM] | OVCAR-3 ovarian 2.07% [2.5 µM]

O=C(c1ccc(/C=C/c2n[nH]c3ccccc23)cc1)N1CCNCC1
inactive: RPMI-8226 leukemia 48.9% | OVCAR-8 ovarian 58.8% | OVCAR-5 ovarian 14.4% | OVCAR-4 ovarian 54.8% | SK-OV-3 ovarian 48.5% | IGROV1 ovarian 33.5% | OVCAR-3 ovarian 66.8% | NCI/ADR-RES ovarian 82.1%
active: SR leukemia 5.24%

CN(N)c1nc2sc3c(c2c(=O)[nH]1)CCCC3
inactive: SR leukemia 104% | RPMI-8226 leukemia 103% | OVCAR-8 ovarian 102% | OVCAR-5 ovarian 131% | OVCAR-4 ovarian 103% | SK-OV-3 ovarian 82.7% | IGROV1 ovarian 90.1% | OVCAR-3 ovarian 99.7% | NCI/ADR-RES ovarian 104%

O=C(Nc1ccc(Nc2ncnc3sc4c(c23)CCOC4)cc1)Nc1ccc(Cl)c(C(F)(F)F)c1
inactive: SR leukemia 83% | RPMI-8226 leukemia 80.8% | OVCAR-8 ovarian 109% | OVCAR-5 ovarian 89.2% | OVCAR-4 ovarian 131% | SK-OV-3 ovarian 95.3% | IGROV1 ovarian 79.5% | OVCAR-3 ovarian 87.2% | NCI/ADR-RES ovarian 94.7%

CC(=O)Nc1cccc(-n2c(=O)n(C3CC3)c(=O)c3c(Nc4ccc(I)cc4F)n(C)c(=O)c(C)c32)c1
active: OVCAR-5 ovarian 6.47%
inactive: SR leukemia 46.4% | RPMI-8226 leukemia 45.5% | OVCAR-8 ovarian 39% | OVCAR-4 ovarian 37% | SK-OV-3 ovarian 11.3% | IGROV1 ovarian 16.9% | OVCAR-3 ovarian 85.5% | NCI/ADR-RES ovarian 46.6%

C/C(=C(/c1ccc(Cl)cc1)c1ccc(OCCN2CCCCCC2)cc1)c1ccccc1
inactive: SR leukemia 18% | RPMI-8226 leukemia 70.2% | OVCAR-8 ovarian 89% | OVCAR-5 ovarian 69.6% | OVCAR-4 ovarian 73.5% | SK-OV-3 ovarian 113% | IGROV1 ovarian 74.1% | OVCAR-3 ovarian 89.6% | NCI/ADR-RES ovarian 90%

CC/C(=C(/c1ccc(Cl)cc1)c1ccc(OCCN2CCCCC2)cc1)c1ccc(Cl)cc1
inactive: RPMI-8226 leukemia 76.3% | OVCAR-8 ovarian 81.4% | OVCAR-5 ovarian 79.9% | OVCAR-4 ovarian 63.9% | SK-OV-3 ovarian 83.7% | IGROV1 ovarian 91.7% | OVCAR-3 ovarian 78.7% | NCI/ADR-RES ovarian 84.9%
active: SR leukemia 5.18%

O=C(Cc1ccc(-c2ccc(OCCN3CCOCC3)cc2)cn1)NCc1ccccc1
active: SR leukemia 6.9% | OVCAR-8 ovarian 1.32% | SK-OV-3 ovarian -11.9% | NCI/ADR-RES ovarian 0.0856%
inactive: RPMI-8226 leukemia 14.5% | OVCAR-5 ovarian 29.9% | OVCAR-4 ovarian 47.9% | IGROV1 ovarian 15.5% | OVCAR-3 ovarian 20.3%
